Compound activity (PubChem)
Rows were chosen to be rich in hits. Some 9% of all compounds tested hit in one or more screens of this group.
G9a inh: inhibitors of human histone lysine methyltransferase G9a. Potency, µM (highest dose often 102 µM), without a hit: top-dose activity, negative = inhibition, usual class: inhibitors. 350,000 tested, 8.8% active. G9a H3K9 monomethylation, AlphaScreen, 2 h. Q96KQ7; also: % is scaled to controls: 0 for no effect and ±100 for the full control effect; nearly all actives have a fitted effect of over 75% in size
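Enzyme 20 nM + cpd, 15 min RT; add b-H3K9 pep 500 nM / SAM 20 uM; 2 h RT; anti-H3K9me1 Ab 0.5 ug/mL + SA donor / anti-rabbit acceptor beads 20 ug/mL each, 10 min; AlphaScreen read.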
PLK1 PBD block: inhibitors of human PLK1 polo-box domain binding; 360,000 tested, 2.8% active; AID 720504; Potency, µM, for inactives: max response, negative = inhibition, usual class: inhibitors; Plk1 PBD binding of FITC phosphopeptide, fluorescence polarization; P53350; also: series mostly up to about 57 µM; % is scaled to controls: 0 for no effect and ±100 for the full control effect; nearly all actives have a fitted effect of over 65% in size
12-LOX inh: blocks human arachidonate 12S-lipoxygenase. AID 1671190. 580,000 tested, 1.1% active. P18054. purified 12hLO, xylenol orange hydroperoxide absorbance. Potency, µM (doses to about 108 µM), for inactives: top-dose activity change, negative = inhibition, actives largely listed as inhibitors; also: % is scaled to controls: 0 for no effect and ±100 for the full control effect
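Hydroperoxide product was detected by ferrous iron/xylenol orange as the 573 to 405 nm absorbance ratio. Arachidonic acid at 40 uM (final) was turned over for 30 min at room temperature by 150 nM human 12hLO, pH 7.0 Hepes buffer, after 15 min compound preincubation.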
HP1b binding inh: blocks HP1-beta chromodomain binding to methylated histone tails. P83916. AlphaScreen HP1-beta / biotin-H3K9me3 peptide binding. Potency, µM (top dose mostly 114 µM), without a hit: top-dose activity change, negative = inhibition, actives largely listed as inhibitors. 390,000 tested, 0.56% active. AID 540317; also: nearly all actives have a fitted effect of over 70% in size
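HP1-beta protein (50 nM final) preincubated 30 min at room temperature with biotinylated H3(1-18)K9me3 peptide (50 nM) in PBS pH 7.4, 0.01% Tween-20, then compound added for 30 min. AlphaScreen streptavidin donor/nickel chelate acceptor beads (10 ug/mL final), 30 min dark, luminescence read.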
JMJD2A Tudor inh: inhibitors of human JMJD2A Tudor domain; O75164; AlphaScreen JMJD2A-Tudor / H3K4me3 peptide binding; Potency, µM (titrated, usually from 114 µM), inactives show top-dose activity change, negative = inhibition, most hits filed as inhibitors; 390,000 tested, 4.4% active; also: % is scaled to controls: 0 for no effect and ±100 for the full control effect; nearly all actives have a fitted effect of over 50% in size
BAZ2B inh: inhibitors of human BAZ2B bromodomain; AID 504333; AlphaScreen BAZ2B-H3K14Ac peptide displacement; Q9UIF8; 360,000 tested, 4.4% active; Potency, µM (top dose mostly 114 µM), for the others: at the highest dose activity change, negative = inhibition, most hits filed as inhibitors; also: % is scaled to controls: 0 for no effect and ±100 for the full control effect; nearly all actives have a fitted effect of over 60% in size
Target sequence (Q9UIF8 whole entry, looked up): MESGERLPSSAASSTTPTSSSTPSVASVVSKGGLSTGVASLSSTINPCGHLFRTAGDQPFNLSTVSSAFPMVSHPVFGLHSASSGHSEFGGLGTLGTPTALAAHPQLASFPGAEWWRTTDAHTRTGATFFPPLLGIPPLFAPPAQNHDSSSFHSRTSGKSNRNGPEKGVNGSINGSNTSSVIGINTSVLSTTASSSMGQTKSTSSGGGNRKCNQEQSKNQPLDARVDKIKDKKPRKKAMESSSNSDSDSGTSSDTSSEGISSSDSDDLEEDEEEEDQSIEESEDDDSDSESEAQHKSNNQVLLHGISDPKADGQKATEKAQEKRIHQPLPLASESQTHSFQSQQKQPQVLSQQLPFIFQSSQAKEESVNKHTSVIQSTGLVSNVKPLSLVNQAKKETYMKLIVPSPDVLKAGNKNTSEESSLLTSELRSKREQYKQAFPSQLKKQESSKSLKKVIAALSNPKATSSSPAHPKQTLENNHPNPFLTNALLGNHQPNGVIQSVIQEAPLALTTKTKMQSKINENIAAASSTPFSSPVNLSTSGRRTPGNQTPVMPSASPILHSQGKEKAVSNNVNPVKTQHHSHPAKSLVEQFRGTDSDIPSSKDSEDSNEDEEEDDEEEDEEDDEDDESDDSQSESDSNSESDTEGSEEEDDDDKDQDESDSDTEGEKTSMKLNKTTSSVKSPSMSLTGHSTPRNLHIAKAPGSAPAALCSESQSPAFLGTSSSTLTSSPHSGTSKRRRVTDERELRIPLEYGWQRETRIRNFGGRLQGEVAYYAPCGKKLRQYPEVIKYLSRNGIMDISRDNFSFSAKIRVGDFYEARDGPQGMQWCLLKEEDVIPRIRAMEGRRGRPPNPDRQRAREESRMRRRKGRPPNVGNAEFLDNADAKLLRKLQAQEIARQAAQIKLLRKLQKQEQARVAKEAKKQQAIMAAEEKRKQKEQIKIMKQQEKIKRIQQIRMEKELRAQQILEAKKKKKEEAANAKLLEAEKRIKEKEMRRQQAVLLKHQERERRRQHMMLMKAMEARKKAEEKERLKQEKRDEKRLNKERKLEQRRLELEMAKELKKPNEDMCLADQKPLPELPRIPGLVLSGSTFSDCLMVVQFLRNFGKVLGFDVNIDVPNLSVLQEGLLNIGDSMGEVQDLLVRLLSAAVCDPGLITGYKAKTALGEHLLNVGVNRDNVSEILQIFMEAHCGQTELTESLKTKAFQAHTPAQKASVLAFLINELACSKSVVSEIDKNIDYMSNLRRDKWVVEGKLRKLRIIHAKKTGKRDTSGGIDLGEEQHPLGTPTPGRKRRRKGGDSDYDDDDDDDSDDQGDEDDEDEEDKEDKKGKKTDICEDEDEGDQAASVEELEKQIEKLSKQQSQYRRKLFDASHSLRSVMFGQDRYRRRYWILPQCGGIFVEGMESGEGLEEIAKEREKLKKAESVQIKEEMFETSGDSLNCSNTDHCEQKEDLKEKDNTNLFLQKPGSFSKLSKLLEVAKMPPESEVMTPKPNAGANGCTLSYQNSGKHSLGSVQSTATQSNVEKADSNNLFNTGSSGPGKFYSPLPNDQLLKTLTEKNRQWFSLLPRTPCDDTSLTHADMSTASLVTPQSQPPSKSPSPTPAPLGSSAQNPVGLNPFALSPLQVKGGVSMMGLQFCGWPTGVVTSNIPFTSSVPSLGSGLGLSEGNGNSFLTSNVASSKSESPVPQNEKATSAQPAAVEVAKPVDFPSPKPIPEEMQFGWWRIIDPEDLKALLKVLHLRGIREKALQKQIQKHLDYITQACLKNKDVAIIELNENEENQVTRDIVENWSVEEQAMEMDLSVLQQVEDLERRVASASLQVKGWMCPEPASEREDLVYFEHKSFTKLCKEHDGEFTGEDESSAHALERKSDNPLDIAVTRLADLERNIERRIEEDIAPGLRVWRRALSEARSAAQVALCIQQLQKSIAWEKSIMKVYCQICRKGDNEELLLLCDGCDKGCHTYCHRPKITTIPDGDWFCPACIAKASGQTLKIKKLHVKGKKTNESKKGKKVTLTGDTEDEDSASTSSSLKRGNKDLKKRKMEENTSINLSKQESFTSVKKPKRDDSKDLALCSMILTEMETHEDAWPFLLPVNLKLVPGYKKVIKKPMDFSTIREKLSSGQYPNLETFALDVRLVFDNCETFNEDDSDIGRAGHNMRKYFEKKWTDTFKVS
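Multi-concentration screen (max 110 uM) measuring displacement of acetylated histone H3 peptide from BAZ2B by AlphaScreen, using 50 nM protein, 50 nM peptide and 10 ug/mL streptavidin donor plus Ni-chelate acceptor beads.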
* marks the source's active call; other numbers are inactive results; ? = inconclusive; / = not tested or not shown; ! = not active in a repeat; [ ] = another dose, or the depositor's remark. Calls follow the shape of the dose curve; as a rule, active = well fitted curve in the direction sought with a large enough effect; inconclusive = small, poorly fitted or top-dose-only effect, or another doubt; inactive = no such curve, though single readings can be large; an effect the other way counts as inactive or inconclusive. Potency is read from the fitted curve at half-maximal effect.

SMILES	G9a inh	PLK1 PBD block	12-LOX inh	HP1b binding inh	JMJD2A Tudor inh	BAZ2B inh
Nc1nc(N)c2cc(CNc3ccc(Cl)c(Cl)c3)ccc2n1	/	5%	5.6µM*	/	/	/
CCC(=O)NCCc1nc2cc(NC(=O)COc3ccccc3)ccc2n1C	21%	-14%	-4%	5%	-5%	12%
COc1ccc(N2CC(C(=O)OCC(=O)c3ccccc3)CC2=O)cc1 (stereo unspecified)	-4%	2%	-2%	22%	-8%	3%
O=C(N/N=C/c1cccnc1)c1cccc(S(=O)(=O)Nc2cccc(Cl)c2)c1	0%	-12%	1%	12%	-5%	-13%
CCN(CC)c1ccc(NC(=O)c2cccn2-c2nnc(N3CCCCC3)s2)c(C)c1	?	/	?	?	50µM*	32µM*
CCOc1ccccc1C(=O)N(Cc1ccc(N(C)C)cc1)Cc1ccco1	20µM*	/	-28%	?	25µM*	35µM*
c1cncc(-c2nccc(NCc3cccs3)n2)c1	-11%[0.501 µM]	/	20µM*	/	/	/
N#C/C(=C/c1ccc(Cl)cc1Cl)c1nc2ccccc2c(=O)[nH]1	-1%[59 µM]	/	-20%	32%	-16%	2%
COc1ccc(N2CCN(C(=O)c3ccc(S(=O)(=O)N4CCCCCC4)cc3)CC2)cc1	?	-2%	-12%	-23%	?	13%
Cc1cc(N/N=C/c2ccco2)c2ccccc2n1	/	24µM*	0%	6%	?	-11%
CCCCNc1ccc(C(CC(N)=O)NC(=O)c2cc(C)cc(C)c2)cc1[N+](=O)[O-] (stereo unspecified)	/	2%	11%	40%	-23%	-8%
Cc1ccc(S(=O)C(c2ccccc2)c2ccccc2)cc1 (stereo unspecified)	/	-7%	22µM*	46%	-3%	/
COCCNc1nc(-c2ccccc2C(F)(F)F)nc2ccccc12	-4%[0.501 µM]	/	?	/	/	/
CC(=O)c1cccc(NC(=O)CCCOc2ccc(C)cc2)c1	-2%[59 µM]	-29%	18%	0%	-1%[57.1 µM]	6%
CCOC(=O)c1c(C)[nH]c(C(=O)CN2CCOCC2)c1C	?	-8%	-25%	-6%	-7%	-9%
COc1cccc(-c2sc3ccc(OC)cc3c2-c2ccc(OCCN3CCCC3)cc2)c1	/	-2%	/	?	56µM*	/
CN1CCN(C(=O)CCN2C(=O)/C(=C/c3cccc(Br)c3)SC2=S)CC1	25µM*	-12%	?	-2%	-21%	-38%
Cc1nc(N=Nc2ccc(C(=O)O)cc2)c(COP(=O)(O)O)c(C=O)c1O	40µM*	/	/	/	/	/
CCOc1ccc(NC(=O)N2CCc3ccccc3C2)cc1	0%	1%	-6%	47%	-11%	-11%
O=C(NCCCc1ccccc1)c1cnc2n(c1=O)CCS2	-10%[12.7 µM]	?	-1%	32%	-8%	16%
CC(=O)N(C)Cc1ccc(C(=O)CCl)cc1	?	5.3µM*	-21%	?	7%	-9%
O=C1C(NS(=O)(=O)c2cccs2)=C(N2CCN(c3ccccc3)CC2)C(=O)c2ccccc21	3.2µM*	-3%	429%	?	28µM*	5.6µM*
COc1ccc([N+](=O)[O-])cc1NC(=O)C(C)OC(=O)C1CC(=O)N(Cc2ccco2)C1 (stereo unspecified)	-27%	-11%	-17%	-13%	-31%	-3%
CN1CCN(CC(=O)NC2CCCCC2)CC1	?	-6%	?	28%	-11%	-35%
S=c1[nH]nc(-c2ccco2)n1/N=C/c1ccc(Cl)cc1Cl	?	?	?	-21%	40µM*	?
SMILES	G9a inh	PLK1 PBD block	12-LOX inh	HP1b binding inh	JMJD2A Tudor inh	BAZ2B inh
O=S(=O)(NCCNS(=O)(=O)c1cccs1)c1cccs1	65%[59 µM]	-2%	0%	44%	-9%	-28%
CC1CCC2C(C1)c1sc(=O)[nH]c1SC2(C)C (stereo unspecified)	50µM*	-6%	-26%	0%	?	?
O=C(Nc1nnc(S(=O)(=O)N2CCCCCC2)s1)c1ccccc1Br	10µM*	-5%	4%	40%	13µM*!	14µM*!
COc1ccc(C(=O)C2CCCN(Cc3cc(Cl)ccc3O)C2)c(OC)c1 (stereo unspecified)	/	1%	?	60%	15%	45%
Cc1ccc(C(=O)NC(=S)Nc2ccccc2N2CCOCC2)cc1C	22µM*	-7%	/	?	?	?
O=C1CC(c2ccco2)CC(O)=C1C=NCCO (stereo unspecified)	79µM*	-4%	0%	33%	-4%	12%
Cc1ccc(-c2nn(-c3ccccc3)cc2C=C2C(=O)CC(C)(C)CC2=O)cc1	15%[0.0925 µM]	0.67µM*	7.9µM*	-6%	-33%	?
CC1(NC(=O)CC[N+](C)(C)CCO)CS(=O)(=O)CC1S(=O)(=O)[O-] (stereo unspecified)	?	/	?	/	/	50µM*
COc1cccc(NC(=O)CN(Cc2ccccc2)S(=O)(=O)c2ccc3nc(C)sc3c2)c1	0%[59 µM]	/	-6%	89%	-8%	-15%
Cc1nc(SCC(=O)Nc2cc(C(N)=O)cc(C(N)=O)c2)c2c(C)c(C)sc2n1	45µM*	?	2%	50%	?	?
O=C(O)c1ccc(/C=N/N2CCN(Cc3ccccc3)CC2)cc1	?	-4%	17%	29%	-5%	89µM*
S=c1[nH]ncn1/N=C/c1ccc(N2CCOCC2)cc1	1.8µM*	-2%	?	35%	2.8µM*	-2%
Cc1cc(C)cc(C(=O)NN2CCOCC2)c1	12%[59 µM]	-7%	6%	25%	-7%	12%
Cn1c(Cc2ccc3c(c2)OCO3)nnc1SCC(=O)N1CCc2ccccc2C1	45µM*	-10%	-19%	6%	-22%	10%
CC(=O)c1cccc(NC(=O)CCNC(=O)c2cccc(C)c2)c1	-4%[59 µM]	-7%	1%	-11%	-21%	2%
